Laboratory results as given in PubChem BioAssay.
A number with no mark means an inactive call. How the calls were made is not given here.

These compounds were tested on Aerobactin synthetase IucA (Klebsiella pneumoniae, hypervirulent) (assay: IucA enzyme inhibition, biochemical, LOPAC library, absorbance readout (AID 1346212;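 further: 100% = no compound wells and 0% = no enzyme wells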)). Settings: IucA enzyme assay, absorbance (OD) readout; hits give low values;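 tested at 8 µM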.
In the case of `NS(=O)(=O)C#Cc1ccccc1`, the remaining activity is reported as 118%.
For `CCCCCCCCCCCCCCSCC(=O)O`, the remaining activity was 105%.
With `C/C=C1\C(=O)C[C@H]2[C@@H]3CCC4=CC(=O)CC[C@]4(C)[C@H]3CC[C@]12C` the remaining activity was 101%.
`C=CC[C@H](N)C(=O)O` was tested, and the remaining activity was 95.7%.
`C=C(C)C1CC=C(C(=O)O)CC1` (stereo not drawn) showed a remaining activity of 82.4%.
For `CCNC(=O)N1CCN(CCCC(c2ccc(F)cc2)c2ccc(F)cc2)CC1`, the remaining activity was 112%.
For `CNc1cc(NS(=O)(=O)c2ccc(N)cc2)nc(NC)n1`, the remaining activity was 104%.
For `CC(C)C[C@H](NC(=O)[C@H]1O[C@@H]1C(=O)O)C(=O)NCCCCN=C(N)N`, the remaining activity was 115%.
`CCn1c(=O)[nH]c2cc(Cl)c(Cl)cc21` showed a remaining activity of 98.7%.
Compound `O=C(O)/C(=C/c1c(C(=O)O)[nH]c2cc(Cl)cc(Cl)c12)c1ccccc1` has a remaining activity of 117%.
`O=C1CCC(c2ccc(-n3ccnc3)cc2)=NN1` gave a remaining activity of 111%.
`N[C@@H](COP(=O)(O)O)C(=O)O` gave a remaining activity of 124%.
Work on `Nc1cc(Cl)c(NC2=NCCN2)c(Cl)c1` yielded a remaining activity of 118%.
`Cn1c(=O)c2c(nc(/C=C/c3cccc(Cl)c3)n2C)n(C)c1=O` showed a remaining activity of 88.1%.
`CC#C[C@]1(O)CC[C@H]2[C@@H]3CCC4=CC(=O)CCC4=C3[C@@H](c3ccc(N(C)C)cc3)C[C@@]21C` was tested, and the remaining activity was 111%.
`CC(=O)O[C@H]1C(=O)[C@@]2(C)[C@H]([C@H](OC(=O)c3ccccc3)[C@]3(O)C[C@H](OC(=O)[C@H](O)[C@@H](NC(=O)c4ccccc4)c4ccccc4)C(C)=C1C3(C)C)[C@]1(OC(C)=O)CO[C@@H]1C[C@@H]2O` gave a remaining activity of 94.8%.
`CC1(C)CCC(NC(=O)[C@@H](N)CCC(=O)O)CC1` gave a remaining activity of 116%.
For `CCCCCCCC/C=C\CCCCCCCC(=O)NCCc1ccc(O)c(O)c1`, the remaining activity was 109%.
`CC(C)C[C@H]1C(=O)N2CCC[C@H]2[C@]2(O)O[C@](NC(=O)[C@@H]3C=C4c5cccc6[nH]c(Br)c(c56)C[C@H]4N(C)C3)(C(C)C)C(=O)N12` showed a remaining activity of 108%.
For `COCc1nc2c([nH]1)c(=O)n(C)c(=O)n2CC(C)C`, the remaining activity was 112%.
Work on `CN1CCCC1c1cccnc1` (stereo not drawn) yielded a remaining activity of 115%.
For `Cc1cc(C)c(NC(=O)C[C@H](CC(=O)O)c2cccc3ccccc23)c(C(=O)N2CCC3(CCCC3)CC2)c1`, the remaining activity was 103%.
In the case of `CC(C)CN(C)c1nc(N)c(C(=O)N=C(N)N)nc1Cl`, the remaining activity is reported as 114%.
